Laboratory results: the supplement of paper PMC10849652
About 7,900 targets were measured; listed, in parts, are those with a hit and a random draw of the rest. About 0.6% of all pairs of compound and target were hits. A number with no mark means an inactive call.

Legend:
Assay in all cases: log2 fold change, soluble protein after heating vs DMSO (PISA); higher = thermal stabilisation; K562 cells, 10 uM, 30 min; active = over 0.2 and 3.5 SD of the protein, either way, in both replicates (recomputed)
[1] = compound: Cc1cccc(CC(=O)N2CCc3c2ccc(-c2cn(C)c4ncnc(N)c24)c3F)n1
Outline: (§1)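 Soluble protein was defined as the supernatant after 21,000xg for 90 min. It came from K562 cells at 2×10^6 cells/mL given 10 μM compound for 30 min, heated in aliquots for 3 min across 48°C-58°C, pooled, and extracted in PBS with 0.5% NP-40 at 4°C, and was quantified by TMTpro 16plex LC-MS/MS with equalised channel sums. Thermal stability against control samples, from duplicates, is reported as log2 fold change.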

dasatinib = compound: Cc1nc(Nc2ncc(C(=O)Nc3c(C)cccc3Cl)s2)cc(N2CCN(CCO)CC2)n1 [dasatinib]
Outline: as §1

[2] = compound: Cn1cc(-c2ccc3c(c2)CCN3C(=O)Cc2cccc(C(F)(F)F)c2)c2c(N)ncnc21
Outline: as §1

[3] = compound: Cn1cc(-c2ccc3nnc(C(F)(F)c4ccc5ncccc5c4)n3n2)cn1
Outline: as §1

tipifarnib = compound: Cn1cncc1[C@@](N)(c1ccc(Cl)cc1)c1ccc2c(c1)c(-c1cccc(Cl)c1)cc(=O)n2C [tipifarnib]
Outline: as §1

[4] = compound: NC(=O)Nc1cc(-c2cccc(F)c2)sc1C(=O)N[C@H]1CCCNC1
Outline: as §1

[5] = compound: NC(=O)c1cnc(N[C@@H]2CCCC[C@@H]2N)nc1Nc1cccc(-n2nccn2)c1
Outline: as §1

entinostat = compound: Nc1ccccc1NC(=O)c1ccc(CNC(=O)OCc2cccnc2)cc1 [entinostat]
Outline: as §1

vorinostat = compound: O=C(CCCCCCC(=O)Nc1ccccc1)NO [vorinostat]
Outline: as §1

citarinostat = compound: O=C(CCCCCCNC(=O)c1cnc(N(c2ccccc2)c2ccccc2Cl)nc1)NO [citarinostat]
Outline: as §1

[6] = compound: c1cc(OCCN2CCCCC2)cc(-c2n[nH]c3ccc(-c4nnc[nH]4)cc23)c1
Outline: as §1

bafetinib = compound: Cc1ccc(NC(=O)c2ccc(CN3CC[C@H](N(C)C)C3)c(C(F)(F)F)c2)cc1Nc1nccc(-c2cncnc2)n1 [bafetinib]
Outline: as §1

[7] = compound: NCC(=O)Nc1ccc(-n2nc(C(F)(F)F)cc2-c2ccc3c(ccc4ccccc43)c2)cc1
Outline: as §1

[8] = compound: O=C1NC(=O)C(c2cnc3ccccn23)=C1c1cn2c3c(cc(F)cc13)CN(C(=O)N1CCCCC1)CC2
Outline: as §1

nilotinib = compound: Cc1cn(-c2cc(NC(=O)c3ccc(C)c(Nc4nccc(-c5cccnc5)n4)c3)cc(C(F)(F)F)c2)cn1 [nilotinib]
Outline: as §1

[9] = compound: Cc1nc(Nc2n[nH]c3c2CN(C(=O)N[C@H](CN(C)C)c2ccccc2)C3(C)C)c2sccc2n1
Outline: as §1

[10] = compound: Cc1ncc(-c2ccnc(Nc3ccc(S(C)(=O)=O)cc3)n2)n1C(C)C
Outline: as §1

mubritinib = compound: FC(F)(F)c1ccc(/C=C/c2nc(COc3ccc(CCCCn4ccnn4)cc3)co2)cc1 [mubritinib]
Outline: as §1

[11] = compound: NC1(c2ccc(-c3nc4ccn5c(=O)[nH]nc5c4cc3-c3ccccc3)cc2)CCC1
Outline: as §1

silmitasertib = compound: O=C(O)c1ccc2c(c1)nc(Nc1cccc(Cl)c1)c1ccncc12 [silmitasertib]
Outline: as §1

CWF19L2 (UniProt Q2TBE0)
log2 fold change [1]: -0.285 | log2 fold change (dasatinib): 0.118 | log2 fold change [2]: -0.102 | log2 fold change [3]: 0.001 | log2 fold change (tipifarnib): 0.083 | log2 fold change [4]: 0.129 | log2 fold change [5]: 0.013 | log2 fold change (entinostat): -0.134 | log2 fold change (vorinostat): -0.184 | log2 fold change (citarinostat): 0.13 | log2 fold change [6]: -0.001

FAM193B (UniProt Q96PV7)
log2 fold change (bafetinib): 0.19 | log2 fold change (dasatinib): -0.01 | log2 fold change [2]: 0.171 | log2 fold change (tipifarnib): -0.027 | log2 fold change [4]: 0.22 | log2 fold change [5]: -0.053 | log2 fold change [7]: -0.014 | log2 fold change (entinostat): 0.25 | log2 fold change (citarinostat): 0.032 | log2 fold change [8]: 0.149 | log2 fold change [6]: -0.205

DOLPP1 (UniProt Q86YN1)
Chain of UniProt Q86YN1 (Q86YN1 whole entry, looked up): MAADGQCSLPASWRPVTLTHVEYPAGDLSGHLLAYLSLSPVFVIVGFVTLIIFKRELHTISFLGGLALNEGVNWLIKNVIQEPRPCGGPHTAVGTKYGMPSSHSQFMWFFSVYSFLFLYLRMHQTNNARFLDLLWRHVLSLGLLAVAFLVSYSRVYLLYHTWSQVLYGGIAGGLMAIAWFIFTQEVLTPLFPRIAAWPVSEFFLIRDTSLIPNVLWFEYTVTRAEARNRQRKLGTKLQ
log2 fold change (bafetinib): -0.089 | log2 fold change (nilotinib): 0.035 | log2 fold change [9]: -0.062 | log2 fold change [10]: -0.023 | log2 fold change [2]: -0.045 | log2 fold change [3]: -0.006 | log2 fold change (tipifarnib): 0.075 | log2 fold change (mubritinib): 0.021 | log2 fold change [5]: -0.102 | log2 fold change [11]: -0.053 | log2 fold change [7]: -0.003 | log2 fold change (citarinostat): 0.075 | log2 fold change (silmitasertib): 0.008 | log2 fold change [6]: -0.007

F2RL3 (UniProt Q96RI0)
Chain of UniProt Q96RI0 (Q96RI0 whole entry, looked up): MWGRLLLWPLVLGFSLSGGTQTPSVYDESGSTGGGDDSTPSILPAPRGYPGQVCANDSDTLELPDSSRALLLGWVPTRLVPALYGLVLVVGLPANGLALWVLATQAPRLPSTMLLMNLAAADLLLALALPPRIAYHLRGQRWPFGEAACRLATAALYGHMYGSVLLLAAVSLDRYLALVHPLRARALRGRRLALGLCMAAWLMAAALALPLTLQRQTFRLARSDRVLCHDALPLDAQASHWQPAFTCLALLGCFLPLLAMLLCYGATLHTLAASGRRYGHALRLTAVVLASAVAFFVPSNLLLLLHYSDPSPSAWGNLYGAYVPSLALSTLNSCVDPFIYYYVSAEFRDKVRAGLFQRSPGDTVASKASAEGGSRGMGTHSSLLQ
log2 fold change (dasatinib): -0.03 | log2 fold change [2]: -0.051 | log2 fold change [3]: 0.043 | log2 fold change (tipifarnib): -0.016 | log2 fold change [5]: 0.003 | log2 fold change [7]: -0.085

ELF1 (UniProt P32519)
Chain of UniProt P32519 (P32519 whole entry, looked up): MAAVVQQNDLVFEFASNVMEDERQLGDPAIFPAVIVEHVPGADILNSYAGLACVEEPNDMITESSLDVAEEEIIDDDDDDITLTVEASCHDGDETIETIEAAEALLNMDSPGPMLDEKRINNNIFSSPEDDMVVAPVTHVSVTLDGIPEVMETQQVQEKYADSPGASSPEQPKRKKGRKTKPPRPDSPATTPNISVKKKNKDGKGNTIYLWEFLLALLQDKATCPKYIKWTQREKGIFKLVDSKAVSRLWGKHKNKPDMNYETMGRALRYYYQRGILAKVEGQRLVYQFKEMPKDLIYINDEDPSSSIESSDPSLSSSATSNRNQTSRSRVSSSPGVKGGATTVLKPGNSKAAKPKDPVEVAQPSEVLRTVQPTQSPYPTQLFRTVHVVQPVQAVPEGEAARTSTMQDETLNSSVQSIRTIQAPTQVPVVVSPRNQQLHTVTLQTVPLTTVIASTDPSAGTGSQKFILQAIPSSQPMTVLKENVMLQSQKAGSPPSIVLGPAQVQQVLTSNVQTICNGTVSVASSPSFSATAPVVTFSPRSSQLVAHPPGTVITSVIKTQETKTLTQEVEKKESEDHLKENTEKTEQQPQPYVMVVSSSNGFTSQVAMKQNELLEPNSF
log2 fold change (nilotinib): 0.096 | log2 fold change [9]: -0.028 | log2 fold change (dasatinib): -0.134 | log2 fold change [10]: 0.122 | log2 fold change [2]: 0.003 | log2 fold change [3]: 0.049 | log2 fold change (tipifarnib): -0.024 | log2 fold change [4]: -0.124 | log2 fold change [5]: -0.044 | log2 fold change (entinostat): -0.11 | log2 fold change (citarinostat): -0.089 | log2 fold change [8]: -0.075 | log2 fold change [6]: -0.18

DCAF12 (UniProt Q5T6F0)
Chain of UniProt Q5T6F0 (Q5T6F0 whole entry, looked up): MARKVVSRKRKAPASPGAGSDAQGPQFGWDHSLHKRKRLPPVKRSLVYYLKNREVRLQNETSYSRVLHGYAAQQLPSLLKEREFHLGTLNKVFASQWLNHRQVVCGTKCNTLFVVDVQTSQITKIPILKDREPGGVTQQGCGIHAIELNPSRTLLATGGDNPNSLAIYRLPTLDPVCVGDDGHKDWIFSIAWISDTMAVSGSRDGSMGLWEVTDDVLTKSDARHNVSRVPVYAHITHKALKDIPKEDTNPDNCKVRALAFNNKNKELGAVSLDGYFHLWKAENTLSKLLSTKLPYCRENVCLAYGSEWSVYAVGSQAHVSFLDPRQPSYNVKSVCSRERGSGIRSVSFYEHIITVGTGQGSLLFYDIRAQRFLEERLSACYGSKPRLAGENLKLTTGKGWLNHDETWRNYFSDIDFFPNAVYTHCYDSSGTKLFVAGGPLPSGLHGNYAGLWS
log2 fold change [1]: 0.124 | log2 fold change (mubritinib): 0.087 | log2 fold change [4]: -0.025 | log2 fold change [11]: -0.201 | log2 fold change (entinostat): -0.003 | log2 fold change (vorinostat): -0.021 | log2 fold change (citarinostat): -0.033 | log2 fold change (silmitasertib): 0.051 | log2 fold change [6]: 0.055

DLK1 (UniProt P80370)
log2 fold change (dasatinib): -0.012 | log2 fold change [2]: -0.279 | log2 fold change [7]: -0.061 | log2 fold change (citarinostat): -0.018 | log2 fold change [8]: -0.109 | log2 fold change [6]: -0.203

EHBP1 (UniProt Q8NDI1)
log2 fold change [1]: -0.154 | log2 fold change [2]: -0.076 | log2 fold change (mubritinib): -0.586 (active) | log2 fold change [5]: -0.092 | log2 fold change [11]: 0.017 | log2 fold change (vorinostat): -0.034 | log2 fold change (citarinostat): -0.009 | log2 fold change (silmitasertib): 0.087 | log2 fold change [6]: -0.14

EEF2K (UniProt O00418)
log2 fold change [1]: 0.007 | log2 fold change [2]: -0.108 | log2 fold change [3]: 0 | log2 fold change (tipifarnib): -0.092 | log2 fold change (mubritinib): -0.371 | log2 fold change [11]: -0.119 | log2 fold change [7]: -0.114 | log2 fold change (vorinostat): 0.19 | log2 fold change (citarinostat): -0.05 | log2 fold change (silmitasertib): 0.216 | log2 fold change [8]: 0.178 | log2 fold change [6]: 0.012

FAM117B (UniProt Q6P1L5)
log2 fold change [1]: 0.01 | log2 fold change (dasatinib): 0.207 | log2 fold change [2]: -0.029 | log2 fold change [3]: 0.072 | log2 fold change [5]: -0.159 | log2 fold change [7]: 0.229 | log2 fold change (vorinostat): 0.059 | log2 fold change (citarinostat): -0.047 | log2 fold change [8]: -0.144 | log2 fold change [6]: 0.105

DNAJB1 (UniProt M0R128)
log2 fold change (bafetinib): -0.252 | log2 fold change [2]: -0.022 | log2 fold change [7]: -0.151

DENND1A isoform 6 (UniProt Q8TEH3)
log2 fold change (bafetinib): -0.086 | log2 fold change (tipifarnib): -0.113 | log2 fold change [7]: -0.119

FADS1 (UniProt F5GYH4)
log2 fold change (bafetinib): 0.034 | log2 fold change [7]: -0.191

ERF (UniProt P50548)
log2 fold change [1]: 0.194 | log2 fold change [4]: -0.53 | log2 fold change (entinostat): -0.019 | log2 fold change (vorinostat): 0.023 | log2 fold change [8]: -0.273

EIF4G1 (UniProt Q04637)
log2 fold change [1]: 0.017 | log2 fold change (dasatinib): -0.191 | log2 fold change [2]: -0.032 | log2 fold change [5]: -0.14 | log2 fold change [7]: -0.075 | log2 fold change (vorinostat): 0.085

ENTR1 (UniProt Q96C92)
Chain of UniProt Q96C92 (Q96C92 whole entry, looked up): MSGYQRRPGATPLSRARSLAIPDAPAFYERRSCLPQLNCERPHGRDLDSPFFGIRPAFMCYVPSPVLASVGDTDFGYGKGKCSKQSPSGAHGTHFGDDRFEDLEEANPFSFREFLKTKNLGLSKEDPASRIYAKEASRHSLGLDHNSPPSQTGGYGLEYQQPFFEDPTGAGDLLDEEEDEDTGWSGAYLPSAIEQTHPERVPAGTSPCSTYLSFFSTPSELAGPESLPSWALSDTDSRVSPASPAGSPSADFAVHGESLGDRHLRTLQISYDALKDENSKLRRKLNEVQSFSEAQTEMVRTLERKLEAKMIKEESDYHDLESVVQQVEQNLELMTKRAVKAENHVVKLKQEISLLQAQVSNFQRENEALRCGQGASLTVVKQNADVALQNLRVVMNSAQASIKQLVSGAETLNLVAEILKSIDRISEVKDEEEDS
log2 fold change (dasatinib): 0.003 | log2 fold change (tipifarnib): 0.259 | log2 fold change [7]: -0.284

ELMO1 (UniProt Q92556)
Chain of UniProt Q92556 (Q92556 whole entry, looked up): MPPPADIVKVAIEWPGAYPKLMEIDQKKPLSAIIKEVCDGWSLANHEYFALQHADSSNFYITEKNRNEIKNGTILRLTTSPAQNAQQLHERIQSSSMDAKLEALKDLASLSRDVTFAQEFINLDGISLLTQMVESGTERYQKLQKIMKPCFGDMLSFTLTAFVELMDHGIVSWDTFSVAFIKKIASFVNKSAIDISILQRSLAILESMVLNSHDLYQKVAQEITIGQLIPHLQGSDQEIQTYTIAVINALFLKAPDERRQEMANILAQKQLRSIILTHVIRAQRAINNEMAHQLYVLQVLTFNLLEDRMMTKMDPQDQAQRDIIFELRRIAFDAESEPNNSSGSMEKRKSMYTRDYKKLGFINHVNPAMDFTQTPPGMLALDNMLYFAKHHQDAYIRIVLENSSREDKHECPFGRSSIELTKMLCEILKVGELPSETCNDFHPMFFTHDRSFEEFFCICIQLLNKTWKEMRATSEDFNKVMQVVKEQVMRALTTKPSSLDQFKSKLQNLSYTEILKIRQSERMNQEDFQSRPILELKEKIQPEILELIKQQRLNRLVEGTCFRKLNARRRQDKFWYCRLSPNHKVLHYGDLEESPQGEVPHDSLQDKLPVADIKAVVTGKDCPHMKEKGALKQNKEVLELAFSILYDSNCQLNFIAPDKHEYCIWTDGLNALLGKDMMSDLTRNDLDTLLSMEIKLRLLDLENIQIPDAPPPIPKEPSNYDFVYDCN
log2 fold change (bafetinib): 0.033 | log2 fold change (nilotinib): -0.038 | log2 fold change [9]: 0.026 | log2 fold change (dasatinib): 0.03 | log2 fold change [10]: -0.001 | log2 fold change [3]: 0.06 | log2 fold change (mubritinib): -0.087 | log2 fold change [4]: -0.07 | log2 fold change [11]: -0.146 | log2 fold change [7]: -0.316 | log2 fold change (entinostat): 0.093 | log2 fold change (silmitasertib): 0.04 | log2 fold change [8]: -0.104

CTNNBL1 (UniProt Q8WYA6)
Chain of UniProt Q8WYA6 (Q8WYA6 whole entry, looked up): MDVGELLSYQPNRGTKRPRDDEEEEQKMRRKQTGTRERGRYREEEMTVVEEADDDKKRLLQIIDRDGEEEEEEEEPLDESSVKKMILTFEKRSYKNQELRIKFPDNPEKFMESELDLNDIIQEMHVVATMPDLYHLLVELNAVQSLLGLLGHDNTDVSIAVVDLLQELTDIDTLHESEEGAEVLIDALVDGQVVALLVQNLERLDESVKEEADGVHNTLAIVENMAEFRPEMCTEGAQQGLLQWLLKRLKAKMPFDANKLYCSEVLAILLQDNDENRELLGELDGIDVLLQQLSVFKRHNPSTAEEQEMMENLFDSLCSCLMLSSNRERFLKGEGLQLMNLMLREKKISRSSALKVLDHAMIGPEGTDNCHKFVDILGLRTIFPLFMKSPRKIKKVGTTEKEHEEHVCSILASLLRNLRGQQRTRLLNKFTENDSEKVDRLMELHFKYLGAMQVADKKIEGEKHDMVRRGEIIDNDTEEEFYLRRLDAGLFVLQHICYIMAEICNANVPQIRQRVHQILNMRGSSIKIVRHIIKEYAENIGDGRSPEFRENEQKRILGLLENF
log2 fold change (bafetinib): -0.12 | log2 fold change (tipifarnib): 0.022 | log2 fold change [7]: 0.175 | log2 fold change (citarinostat): 0.057 | log2 fold change [6]: -0.068

ELAC1 (UniProt Q9H777)
Chain of UniProt Q9H777 (Q9H777 whole entry, looked up): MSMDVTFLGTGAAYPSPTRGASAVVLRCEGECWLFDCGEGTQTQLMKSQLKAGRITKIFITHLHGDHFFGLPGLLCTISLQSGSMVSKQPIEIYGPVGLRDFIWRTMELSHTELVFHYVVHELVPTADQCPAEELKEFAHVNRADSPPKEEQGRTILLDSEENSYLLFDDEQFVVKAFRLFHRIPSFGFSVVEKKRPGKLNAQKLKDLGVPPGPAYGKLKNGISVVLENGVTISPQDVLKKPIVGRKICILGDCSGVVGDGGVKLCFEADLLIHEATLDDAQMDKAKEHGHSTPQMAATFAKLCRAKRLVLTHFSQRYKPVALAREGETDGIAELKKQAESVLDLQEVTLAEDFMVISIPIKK
log2 fold change [1]: 0.124 | log2 fold change (nilotinib): 0.145 | log2 fold change [9]: -0.111 | log2 fold change (dasatinib): -0.073 | log2 fold change [10]: -0.103 | log2 fold change [2]: -0.032 | log2 fold change (tipifarnib): 0.036 | log2 fold change [4]: 0.014 | log2 fold change [5]: 0.053 | log2 fold change [7]: -0.082 | log2 fold change (entinostat): -0.202 | log2 fold change (vorinostat): 0.285 | log2 fold change (citarinostat): 0.05 | log2 fold change [8]: 0.075 | log2 fold change [6]: -0.05

DHRS13 (UniProt Q6UX07)
log2 fold change [1]: -0.208 | log2 fold change (nilotinib): 0.197 | log2 fold change [9]: -0.153 | log2 fold change (dasatinib): 0.005 | log2 fold change [10]: -0.106 | log2 fold change [2]: 0.021 | log2 fold change [3]: -0.168 | log2 fold change (mubritinib): 0.049 | log2 fold change [4]: 0.182 | log2 fold change [5]: -0.012 | log2 fold change [11]: 0.102 | log2 fold change [7]: 0.156 | log2 fold change (entinostat): 0.043 | log2 fold change (vorinostat): -0.013 | log2 fold change (citarinostat): 0.1 | log2 fold change (silmitasertib): 0.087 | log2 fold change [6]: -0.06

EPHB4 (UniProt P54760)
Chain of UniProt P54760 (P54760 whole entry, looked up): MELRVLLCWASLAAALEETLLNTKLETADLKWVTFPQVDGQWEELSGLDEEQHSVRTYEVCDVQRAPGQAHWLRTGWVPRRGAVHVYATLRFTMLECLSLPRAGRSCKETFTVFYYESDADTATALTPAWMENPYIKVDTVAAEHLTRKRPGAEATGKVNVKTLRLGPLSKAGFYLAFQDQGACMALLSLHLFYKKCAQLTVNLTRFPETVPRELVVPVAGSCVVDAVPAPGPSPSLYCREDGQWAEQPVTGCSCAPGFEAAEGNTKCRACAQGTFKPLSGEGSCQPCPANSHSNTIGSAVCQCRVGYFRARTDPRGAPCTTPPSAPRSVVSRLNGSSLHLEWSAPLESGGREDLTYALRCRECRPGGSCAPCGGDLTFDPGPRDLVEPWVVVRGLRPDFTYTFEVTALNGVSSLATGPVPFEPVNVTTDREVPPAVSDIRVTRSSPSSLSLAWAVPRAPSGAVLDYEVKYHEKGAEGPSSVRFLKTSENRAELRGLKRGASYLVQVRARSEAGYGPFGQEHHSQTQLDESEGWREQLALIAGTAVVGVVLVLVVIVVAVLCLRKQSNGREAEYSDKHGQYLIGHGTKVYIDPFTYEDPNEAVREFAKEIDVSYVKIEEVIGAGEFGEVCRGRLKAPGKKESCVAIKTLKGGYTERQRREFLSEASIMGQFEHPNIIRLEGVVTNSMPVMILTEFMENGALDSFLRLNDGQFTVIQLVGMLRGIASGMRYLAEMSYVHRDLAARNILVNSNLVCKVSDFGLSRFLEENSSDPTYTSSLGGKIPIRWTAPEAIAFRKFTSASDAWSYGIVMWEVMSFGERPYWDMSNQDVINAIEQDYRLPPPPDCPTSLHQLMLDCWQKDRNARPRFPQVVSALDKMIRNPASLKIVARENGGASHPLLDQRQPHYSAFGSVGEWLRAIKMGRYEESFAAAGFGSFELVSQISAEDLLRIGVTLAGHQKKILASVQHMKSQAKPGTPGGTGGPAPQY
log2 fold change [3]: -0.051 | log2 fold change (tipifarnib): -0.257 | log2 fold change (mubritinib): 0.176 | log2 fold change [4]: -0.207 | log2 fold change [11]: -0.102 | log2 fold change (entinostat): 0.122 | log2 fold change (silmitasertib): 0.18

DBNL (UniProt Q9UJU6)
log2 fold change [2]: 0.308

EEF1D isoform 3 (UniProt P29692)
log2 fold change (mubritinib): -0.014 | log2 fold change [11]: 0.2 | log2 fold change (silmitasertib): -0.401

DHPS (UniProt M0R1T2)
log2 fold change (bafetinib): 0.081 | log2 fold change [4]: 0.063 | log2 fold change (entinostat): 0.072

ELOVL7 (UniProt A1L3X0)
log2 fold change (dasatinib): -0.088 | log2 fold change [2]: -0.057 | log2 fold change [5]: -0.001 | log2 fold change [8]: -0.09

DNAL1 (UniProt Q4LDG9)
Chain of UniProt Q4LDG9 (Q4LDG9 whole entry, looked up): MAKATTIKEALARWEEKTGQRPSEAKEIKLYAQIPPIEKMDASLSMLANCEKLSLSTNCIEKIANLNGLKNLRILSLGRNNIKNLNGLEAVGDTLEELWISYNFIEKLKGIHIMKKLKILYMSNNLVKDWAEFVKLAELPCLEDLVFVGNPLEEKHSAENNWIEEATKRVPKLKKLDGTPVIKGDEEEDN
log2 fold change (bafetinib): 0.035 | log2 fold change (dasatinib): 0.017 | log2 fold change [2]: 0.186 | log2 fold change [3]: 0.012 | log2 fold change [5]: 0.035 | log2 fold change [7]: 0.05 | log2 fold change [8]: -0.26
